# According to PubChem BioAssay (NCI):
# About 83,000 compounds went through this panel and 20% of them were active in at least one assay; those are over-represented in the sample as a whole.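 The test compound was applied at a single concentration to cells in 96-well plates for 48 hours, and percent growth was recorded.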 Values without a mark were called inactive. Active and inactive are the calls of the source. Rule for the calls: active = growth percent below 10; inactive = the rest.
# Test system: OVCAR-3 ovarian
# Assay: NCI-60 one-dose screen, 48 h (100 = growth as untreated, 0 = no growth, -100 = all killed)
# Conditions: 10 µM
row,SMILES,growth
1,CC[C@]12C=CCN3CC[C@@]4(c5ccc(OC)cc5N(C)[C@H]4[C@@](O)(C(=O)OC)[C@@H]1OC(=O)CCCC[P+](C1CCCCC1)(C1CCCCC1)C1CCCCC1)[C@@H]32,-60.3% (active)
2,CC(=O)Oc1ccccc1C(=O)[Se]C(=NC(C)C)NC(C)C,-93.7% (active)
3,COCCOCCOCCOc1ccc(-n2cc(CCCN(CCNc3ccnc4cc(Cl)ccc34)C(=O)CCC(=O)O[C@@H]3O[C@@H]4OC5(C)CC[C@H]6[C@H](C)CC[C@@H]([C@H]3C)[C@@]46OO5)nn2)cc1,35.3%
4,C[C@H]1[C@@H](CC(=O)N[C@@H](Cc2coc3ccccc23)B(O)O)O[C@@H]2OC3(C)CC[C@H]4[C@H](C)CC[C@@H]1[C@@]24OO3,-14.9% (active)
5,COP(=O)(CC(F)(F)C(F)(F)F)OC,-3.42% (active)
6,CC12OOC(C)(OO1)C2CCC(=O)NCCNc1ccnc2cc(Cl)ccc12 (stereo not given),97.3%
7,CC[C@]12C=CCN3CC[C@@]4(c5ccc(OC)cc5N(C)[C@H]4[C@@](O)(C(=O)OC)[C@@H]1OC(=O)CCC[P+](c1ccc(C)cc1)(c1ccc(C)cc1)c1ccc(C)cc1)[C@@H]32,-61.9% (active)
8,CC(C)N=C([Se])NC(=O)c1ccccc1,-61% (active)
9,CC[C@]12C=CCN3CC[C@@]4(c5ccc(OC)cc5N(C)[C@H]4[C@@](O)(C(=O)OC)[C@@H]1OC(=O)CCC[P+](C1CCCCC1)(C1CCCCC1)C1CCCCC1)[C@@H]32,-48.6% (active)
10,CC1=C(COCCOC(=O)c2ccc(S(=O)(=O)F)cc2)C2=C(C)C3(CC3)[C@@](C)(O)C(=O)C2=C1,9.3% (active)
11,CC[C@]12C=CCN3CC[C@@]4(c5ccc(OC)cc5N(C)[C@H]4[C@@](O)(C(=O)OC)[C@@H]1OC(=O)CCCC[P+](c1ccc(OC)cc1)(c1ccc(OC)cc1)c1ccc(OC)cc1)[C@@H]32,-71.8% (active)
12,CC1=C(CCC=NNC(N)=O)C2=C(C)C3(CC3)[C@@](C)(O)C(=O)C2=C1,-57.4% (active)
13,CC[C@@]12CC(C(=O)OC)=C3Nc4cc5c(cc4[C@@]34CCN(C[C@H]3O[C@H]31)[C@@H]24)[C@@H]1[C@H](O5)[C@@H](O)[C@@]2(CC)CC(C(=O)OC)=C3Nc4cc(OC)ccc4[C@@]34CCN1[C@@H]24,7.91% (active)
14,CCOP(=O)(CC(F)(F)C(F)(F)F)OCC,-61.5% (active)
15,CC1=C2C(=C[C@@](C)(COP(=O)(Oc3ccccc3)Oc3ccccc3)[C@@H]2O)C(=O)[C@@](C)(O)C12CC2,-75.4% (active)
16,CC(=O)Oc1ccccc1C(=O)NC([Se])=NC1CCCCC1,-68.1% (active)
17,C[C@H]1[C@H](OC(=O)CCC(=O)N(CCCc2cn(-c3ccc(CN4CCOCC4)cc3)nn2)CCNc2ccnc3cc(Cl)ccc23)O[C@@H]2OC3(C)CC[C@H]4[C@H](C)CC[C@@H]1[C@@]24OO3,38.3%
18,O=C(/C=C/c1ccc(Cl)cc1)c1nc2ccccc2n1Cc1ccc(F)cc1,22.7%
19,CC1=C(CCC=O)C2=C(C)C3(CC3)[C@@](C)(O)C(=O)C2=C1,-77.6% (active)
20,O=C(NC([Se])=NC1CCCCC1)c1ccc2c(c1)OCO2,25.3%
21,C[C@H]1[C@H](OC(=O)CCC(=O)N(CCCc2cn(-c3ccc(C#N)cc3)nn2)CCNc2ccnc3cc(Cl)ccc23)O[C@@H]2OC3(C)CC[C@H]4[C@H](C)CC[C@@H]1[C@@]24OO3,45.2%
22,C[C@H]1[C@@H](Oc2ccc(-c3cn(-c4ccnc5cc(Cl)ccc45)nn3)cc2)O[C@@H]2OC3(C)CC[C@H]4[C@H](C)CC[C@@H]1[C@@]24OO3,32.7%
23,COc1ccc(/C=C/C(=O)c2nc3ccccc3n2Cc2ccc(Br)cc2)cc1,60%
24,COC(=O)CCn1c(-c2ccc(-n3cc(-c4ccc(O[C@H]5O[C@@H]6OC7(C)CC[C@H]8[C@H](C)CC[C@@H]([C@H]5C)[C@@]68OO7)cc4)nn3)cc2)nc2ccccc21,20.4%
25,C[C@H]1[C@H](OC(=O)CCC(=O)N(CCCc2cn(-c3ccc([N+](=O)[O-])cc3)nn2)CCNc2ccnc3cc(Cl)ccc23)O[C@@H]2OC3(C)CC[C@H]4[C@H](C)CC[C@@H]1[C@@]24OO3,40.8%

# Test system: HS 578T breast
# Assay: as above
# Conditions: 10 µM
row,SMILES,growth
1,COc1cc2cc(C(=O)N3C[C@@H](CCl)c4c3cc(OC(=O)N3CCN(C)[C@@H]5CSSC[C@@H]53)c3ccccc43)[nH]c2c(OC)c1OC,-25.5% (active)
2,CCOP(=O)(OCC)C(NC(C)=O)C(=O)SCCN (stereo not given),100%
3,COc1cc2cc(C(=O)N3C[C@@H](CCl)c4c3cc(OC(=O)N3CCN(C)[C@@H]5CSSC[C@H]53)c3ccccc43)[nH]c2c(OC)c1OC,-36% (active)
4,COc1ccc2cc([C@H](C)C(=O)[Se]CCC#N)ccc2c1,-10.2% (active)
5,CC12OOC(C)(OO1)C2CCC(=O)OCCNc1ccnc2cc(Cl)ccc12 (stereo not given),95.2%
6,Cc1ccc2[nH]c(=S)n(-c3ccc(F)cc3)c(=O)c2c1,104%
7,CCOC(=O)C1=C(Nc2ccccc2)C(=O)OC12C(=O)Nc1ccccc12 (stereo not given),106%
8,CC12CCC3(CCC(=O)NCCCNc4ccnc5cc(Cl)ccc45)[C@@](C)(OO[C@]3(C)O1)O2,11.4%
9,CC[C@]12C=CCN3CC[C@@]4(c5ccc(OC)cc5N(C)[C@H]4[C@@](O)(C(=O)OC)[C@@H]1OC(=O)CCCC[P+](C1CCCCC1)(C1CCCCC1)C1CCCCC1)[C@@H]32,-35% (active)
10,CC(=O)Oc1ccccc1C(=O)[Se]C(=NC(C)C)NC(C)C,-15.6% (active)
11,COCCOCCOCCOc1ccc(-n2cc(CCCN(CCNc3ccnc4cc(Cl)ccc34)C(=O)CCC(=O)O[C@@H]3O[C@@H]4OC5(C)CC[C@H]6[C@H](C)CC[C@@H]([C@H]3C)[C@@]46OO5)nn2)cc1,34.9%
12,C[C@H]1[C@@H](CC(=O)N[C@@H](Cc2coc3ccccc23)B(O)O)O[C@@H]2OC3(C)CC[C@H]4[C@H](C)CC[C@@H]1[C@@]24OO3,-4.2% (active)
13,COP(=O)(CC(F)(F)C(F)(F)F)OC,75.3%
14,CC12OOC(C)(OO1)C2CCC(=O)NCCNc1ccnc2cc(Cl)ccc12 (stereo not given),99.8%
15,CC[C@]12C=CCN3CC[C@@]4(c5ccc(OC)cc5N(C)[C@H]4[C@@](O)(C(=O)OC)[C@@H]1OC(=O)CCC[P+](c1ccc(C)cc1)(c1ccc(C)cc1)c1ccc(C)cc1)[C@@H]32,-60.3% (active)
16,CC(C)N=C([Se])NC(=O)c1ccccc1,-2.5% (active)
17,CC[C@]12C=CCN3CC[C@@]4(c5ccc(OC)cc5N(C)[C@H]4[C@@](O)(C(=O)OC)[C@@H]1OC(=O)CCC[P+](C1CCCCC1)(C1CCCCC1)C1CCCCC1)[C@@H]32,-33% (active)
18,CC1=C(COCCOC(=O)c2ccc(S(=O)(=O)F)cc2)C2=C(C)C3(CC3)[C@@](C)(O)C(=O)C2=C1,-12.9% (active)
19,CC[C@]12C=CCN3CC[C@@]4(c5ccc(OC)cc5N(C)[C@H]4[C@@](O)(C(=O)OC)[C@@H]1OC(=O)CCCC[P+](c1ccc(OC)cc1)(c1ccc(OC)cc1)c1ccc(OC)cc1)[C@@H]32,-67.5% (active)
20,CC1=C(CCC=NNC(N)=O)C2=C(C)C3(CC3)[C@@](C)(O)C(=O)C2=C1,-24.5% (active)
21,CC[C@@]12CC(C(=O)OC)=C3Nc4cc5c(cc4[C@@]34CCN(C[C@H]3O[C@H]31)[C@@H]24)[C@@H]1[C@H](O5)[C@@H](O)[C@@]2(CC)CC(C(=O)OC)=C3Nc4cc(OC)ccc4[C@@]34CCN1[C@@H]24,-6.21% (active)
22,CCOP(=O)(CC(F)(F)C(F)(F)F)OCC,82.2%
23,CC1=C2C(=C[C@@](C)(COP(=O)(Oc3ccccc3)Oc3ccccc3)[C@@H]2O)C(=O)[C@@](C)(O)C12CC2,-25.2% (active)
24,C[C@H]1[C@H](OC(=O)CCC(=O)N(CCCc2cn(-c3ccc(CN4CCOCC4)cc3)nn2)CCNc2ccnc3cc(Cl)ccc23)O[C@@H]2OC3(C)CC[C@H]4[C@H](C)CC[C@@H]1[C@@]24OO3,9.17% (active)
25,CC1=C(CCC=O)C2=C(C)C3(CC3)[C@@](C)(O)C(=O)C2=C1,-8.94% (active)
26,O=C(NC([Se])=NC1CCCCC1)c1ccc2c(c1)OCO2,60.8%
27,C[C@H]1[C@H](OC(=O)CCC(=O)N(CCCc2cn(-c3ccc(C#N)cc3)nn2)CCNc2ccnc3cc(Cl)ccc23)O[C@@H]2OC3(C)CC[C@H]4[C@H](C)CC[C@@H]1[C@@]24OO3,43%
28,C[C@H]1[C@@H](Oc2ccc(-c3cn(-c4ccnc5cc(Cl)ccc45)nn3)cc2)O[C@@H]2OC3(C)CC[C@H]4[C@H](C)CC[C@@H]1[C@@]24OO3,32.5%
29,COC(=O)CCn1c(-c2ccc(-n3cc(-c4ccc(O[C@H]5O[C@@H]6OC7(C)CC[C@H]8[C@H](C)CC[C@@H]([C@H]5C)[C@@]68OO7)cc4)nn3)cc2)nc2ccccc21,30.3%
30,C[C@H]1[C@H](OC(=O)CCC(=O)N(CCCc2cn(-c3ccc([N+](=O)[O-])cc3)nn2)CCNc2ccnc3cc(Cl)ccc23)O[C@@H]2OC3(C)CC[C@H]4[C@H](C)CC[C@@H]1[C@@]24OO3,52.8%
